Records with an inconclusive call do not appear. The source made the active and inactive calls. The calls were made as follows: active = hit-call score of the fitted dose curve at least 0.9, where 1 is the maximum; inconclusive = response in the unintended direction; inactive = score below 0.9.
What follows are compounds tested against human Dual Specificity Protein Phosphatase 3 (DUSP3), DUSP3 (gene 1845) (UniProt P51452) (assay: NVS_ENZ_hDUSP3: NovaScreen (NVS) Enzymatic Assay for human Dual Specificity Protein Phosphatase 3 (DUSP3) (AID 2283152);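 also: phosphatase activity of recombinant human DUSP3 on a fluorogenic substrate without cells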).
Summary of the method: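 Cell-free fluorescence-intensity enzyme activity assay with recombinant protein and substrate; loss of signal fitted relative to DMSO baseline. Primary screen in duplicate at 25 uM, actives then run in concentration series; measured 0 h after dosing.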

human Dual Specificity Protein Phosphatase 3 (DUSP3), DUSP3 (gene 1845), sequence (P51452 whole entry, looked up): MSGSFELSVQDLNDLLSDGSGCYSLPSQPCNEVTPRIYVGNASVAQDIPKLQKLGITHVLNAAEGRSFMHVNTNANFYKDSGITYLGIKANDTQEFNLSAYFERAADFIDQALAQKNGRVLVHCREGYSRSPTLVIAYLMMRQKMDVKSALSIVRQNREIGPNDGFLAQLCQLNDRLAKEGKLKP

Row | SMILES | outcome | AC50
1 | COC(=O)N(C(=O)N1CO[C@@]2(C(=O)OC)Cc3cc(Cl)ccc3C2=N1)c1ccc(OC(F)(F)F)cc1 | inactive | –
2 | CCOC(=O)C(C)OC(=O)c1cc(Oc2ccc(C(F)(F)F)cc2Cl)ccc1[N+](=O)[O-] (stereo not given) | inactive | –
3 | CC1(C)C(C=C(Cl)Cl)C1C(=O)OC(C#N)c1cccc(Oc2ccccc2)c1 (stereo not given) | – | 3.06 µM (active)
4 | CCCC(=NOCC)C1=C(O)CC(CC(C)SCC)CC1=O (stereo not given) | inactive | –

What follows are compounds tested against human Elastase, ELANE (gene 1991) (UniProt P08246) (assay: NVS_ENZ_hElastase: NovaScreen (NVS) Enzymatic Assay for human Elastase (AID 2283153)).
Summary of the method: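 Concentration-response to 50 uM max, run singly for chemicals passing a threshold (e.g., 30% inhibition) in a duplicate 25 uM single-point screen. Neutrophil-derived human elastase, absorbance read-out of enzyme activity at 1.5 h; DMSO baseline.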

human Elastase, ELANE (gene 1991), sequence (P08246 whole entry, looked up): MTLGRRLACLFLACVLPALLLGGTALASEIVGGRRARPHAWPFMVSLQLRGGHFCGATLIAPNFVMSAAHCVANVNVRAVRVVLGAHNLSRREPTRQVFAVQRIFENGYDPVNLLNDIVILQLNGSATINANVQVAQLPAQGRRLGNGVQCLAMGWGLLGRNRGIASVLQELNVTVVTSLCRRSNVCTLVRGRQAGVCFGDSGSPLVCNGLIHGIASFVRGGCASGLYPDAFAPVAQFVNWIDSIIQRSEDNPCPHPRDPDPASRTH

Row | SMILES | outcome | AC50
5 | CCOC(=O)C(C)OC(=O)c1cc(Oc2ccc(C(F)(F)F)cc2Cl)ccc1[N+](=O)[O-] (stereo not given) | inactive | –
6 | O=c1n(Cl)c(=O)n(Cl)c(=O)n1Cl | inactive | –
7 | CCOc1cc(C(C)(C)C)ccc1C1COC(c2c(F)cccc2F)=N1 (stereo not given) | – | 40.9 µM (active)
8 | CC1(C)C(C(=O)OC(C#N)c2cccc(Oc3ccccc3)c2)C1(C)C (stereo not given) | inactive | –
9 | OC(c1ccc(Cl)cc1)(c1ccc(Cl)cc1)C(Cl)(Cl)Cl | inactive | –
10 | Cc1c(COC(=O)[C@@H]2[C@H](/C=C(\Cl)C(F)(F)F)C2(C)C)cccc1-c1ccccc1 | inactive | –

From PubChem BioAssay (EPA / NIEHS)
